Experimental findings from PubChem BioAssay (NCATS) are described below.

Results filed as inconclusive are left out. A call without a number means that no potency is given here. Calls of active or inactive are those of the source. Calls come from the whole dose curve; as a rule, active = well fitted curve in the direction sought with a large enough effect; inconclusive = small, poorly fitted or top-dose-only effect, or another doubt; inactive = no such curve, though single readings can be large; an effect the other way counts as inactive or inconclusive.
Potency is the fitted concentration of half-maximal effect.

Rap guanine nucleotide exchange factor 3 (Homo sapiens), sequence (O95398 whole entry, looked up): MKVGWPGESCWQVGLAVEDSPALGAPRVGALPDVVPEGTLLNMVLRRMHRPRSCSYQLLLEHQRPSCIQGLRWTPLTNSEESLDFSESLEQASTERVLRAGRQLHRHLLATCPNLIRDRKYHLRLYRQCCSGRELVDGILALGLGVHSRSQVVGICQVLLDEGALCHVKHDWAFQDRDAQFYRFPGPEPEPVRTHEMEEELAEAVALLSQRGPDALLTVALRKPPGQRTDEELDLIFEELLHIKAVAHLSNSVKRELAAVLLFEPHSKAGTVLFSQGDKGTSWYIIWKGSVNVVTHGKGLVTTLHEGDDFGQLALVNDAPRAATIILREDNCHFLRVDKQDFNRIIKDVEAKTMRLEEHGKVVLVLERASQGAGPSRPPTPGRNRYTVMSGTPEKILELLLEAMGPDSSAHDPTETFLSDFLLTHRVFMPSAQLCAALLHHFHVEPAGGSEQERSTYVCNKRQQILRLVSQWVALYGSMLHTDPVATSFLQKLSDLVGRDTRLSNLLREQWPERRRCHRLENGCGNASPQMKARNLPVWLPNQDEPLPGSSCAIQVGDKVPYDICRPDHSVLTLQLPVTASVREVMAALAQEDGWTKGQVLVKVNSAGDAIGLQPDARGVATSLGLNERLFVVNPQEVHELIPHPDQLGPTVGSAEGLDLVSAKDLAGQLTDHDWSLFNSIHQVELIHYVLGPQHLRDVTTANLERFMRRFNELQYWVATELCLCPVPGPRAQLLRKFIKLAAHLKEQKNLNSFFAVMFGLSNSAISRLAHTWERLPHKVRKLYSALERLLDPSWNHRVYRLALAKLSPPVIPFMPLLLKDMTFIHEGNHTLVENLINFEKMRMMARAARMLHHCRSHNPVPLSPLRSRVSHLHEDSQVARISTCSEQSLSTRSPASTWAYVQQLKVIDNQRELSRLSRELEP

The first assay has as its target Rap guanine nucleotide exchange factor 3 (Homo sapiens) (UniProt O95398). In words: Confirmatory qHTS for antagonist of cAMP-regulated guanine nucleotide exchange factor 3 (EPAC1) (AID 1645880). Note: nearly all actives have a fitted effect of over 55% in size. The conditions noted are these: EPAC1 Rap1B-BODIPY-GDP exchange, fluorescence; activity, negative = inhibition: at 115 µM (top of the series). An outline of the steps: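 Nucleotide exchange uses 100 nM EPAC1, 250 nM RAP1B-BODIPY-GDP and 50 uM GDP, with compounds in a concentration-titration series. After 5 min at room temperature, fluorescence (480 nm ex/540 nm em) is read every 5 min for 30 min. Data are normalized to control ATA and DMSO.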
Consider `COC(=O)c1cn(C(=O)c2ccc(C)cc2C)c2ccccc12`, for which the Potency entry was “inactive”.

Turning to `Cc1ccc(S(=O)(=O)N2[C@@H](c3ccc(C(C)(C)C)cc3)C(C(=O)O)=CC[C@H]2c2ccc(Cl)cc2)cc1`, the Potency was 33.8 µM (active).

With `COC(=O)c1ccccc1C(=O)c1c(C)cc(C)cc1C`, the Potency result is “inactive”.

Take `O=C(/C=C/c1cccc(Cl)c1Cl)OCC(=O)N1CCOCC1`: the Potency entry is “inactive”.

Turning to `Cc1ccc(S(=O)(=O)N2[C@@H](c3ccc(C(C)(C)C)cc3)C(C(=O)O)=CC[C@H]2c2cccc(Cl)c2)cc1`, the Potency is 47.8 µM (active).

On to `CCOC(=O)C1Oc2ccccc2C(c2ccc(F)cc2)=C1C(=O)OC` (configuration not stated), for which the Potency entry was “inactive”.

With `Cc1ccc2cccc(Oc3nnnn3-c3ccccc3)c2n1`, the Potency entry was “inactive”.

In the case of `O=C1OC(c2ccccc2)(c2cc(Br)c(O)c(Br)c2)c2ccccc21` (configuration not stated), the Potency is 84.9 µM (active).

As for `C=CCSc1nc2ccccc2c(=O)n1Cc1ccccc1`, the Potency entry was “inactive”.

Take `c1ccc(CNc2c(-c3cccc(SC4CCCCC4)c3)nc3ccccn23)cc1`: the Potency result was “inactive”.

`O=C(CSc1nc2ccccc2o1)NCc1ccc2c(c1)OCO2`: the Potency result is “inactive”.

As to `COC(=O)c1ccc2nc(-c3ccc(OC)c(OC)c3)c(CC3CCCCC3)n2c1`, the Potency result is “inactive”.

`COc1ccc(N2C(=O)CSC2c2ccccc2F)c(OC)c1` (configuration not stated): the Potency result was “inactive”.

On to `O=C1[C@H]2CCC=C[C@H]2[C@H](c2ccccc2Br)N1Cc1ccccc1`, for which the Potency result was “inactive”.

As for `Fc1cc(F)cc(-c2c(-c3ccccc3)ncc3ccc(F)cc23)c1`, the Potency result was “inactive”.

On to `Cc1ccc(C2N(c3cccc(Cl)c3)C(=O)N3CCCN23)cc1` (configuration not stated), for which the Potency result is “inactive”.

For the molecule `O=C(O)c1cc(Nc2cc(Cl)c3nonc3c2[N+](=O)[O-])ccc1O`, the Potency was 9.53 µM (active).

As to `COc1ccc(S(=O)(=O)N2CCCC2)c(Cl)c1Cl`, the Potency entry was “inactive”.

With `O=C(O)CCCN1C(=O)/C(=C/c2cn(-c3ccccc3)nc2-c2cccs2)SC1=S`, the Potency entry is “inactive”.

`COc1cc2cc3c4c(cc(OC)c(OC)c4c2cc1OC)CCN3C`: the Potency entry is “inactive”.

Turning to `COC(=O)c1ccc2nc(-c3cccc(Br)c3)c(Cc3ccsc3)n2c1`, the Potency entry was “inactive”.

For `CCCCC1=C(C(=O)OCC)C(C(=O)OCC)Oc2ccccc21` (configuration not stated), the Potency entry is “inactive”.

For a further assay the target is unchanged. The assay can be described thus: Confirmatory qHTS for agonist of cAMP-regulated guanine nucleotide exchange factor 3 (EPAC1) (AID 1645881). Note: nearly all actives have a fitted effect of over 75% in size. The conditions noted are these: EPAC1 Rap1B BODIPY-GDP exchange fluorescence; series mostly up to 154 µM. Background: qHTS replaces the single test concentration by a dilution series.
Turning to `COC(=O)c1ccc2nc(-c3ccc(F)cc3)c(Cc3ccccc3)n2c1`, the Potency entry is “inactive”.

Take `O=C(c1noc2c1CCc1ccccc1-2)N1CCCc2ccccc21`: the Potency result is “inactive”.

For the molecule `CC1CN(c2nc(-c3ccccc3)nc3ccccc23)CC(C)O1` (configuration not stated), the Potency entry was “inactive”.

Take `C=C1SC(Nc2c(C)cc(C)cc2C)=NC12CCCCC2`: the Potency entry was “inactive”.

Regarding `Cc1ccc(-c2nn3cnnc3c3ccccc23)cc1C`, the Potency entry is “inactive”.

As for `COc1ccccc1C1CC(=O)Oc2cc(C)c(Cl)c(C)c21` (configuration not stated), the Potency entry is “inactive”.

In the case of `CC1CN(c2nc3ccccc3cc2-c2ccccc2)CC(C)O1` (configuration not stated), the Potency result is “inactive”.

Take `Cc1cc2nc3c(=O)n(C)c(=O)n(C)c3nc2cc1N=CN(C)C`: the Potency is 50.1 µM (active).

With `COc1ccc(N2C(=O)[C@H]3CCC=C[C@H]3[C@@H]2c2ccccc2Br)cc1`, the Potency result was “inactive”.

`COC(=O)c1ccc2nc(-c3ccc(F)cc3)c(CC3CCCCC3)n2c1`: the Potency result was “inactive”.

Take `CCOC(=O)C1Oc2ccccc2C(c2ccc(C)cc2)=C1C(=O)OC` (configuration not stated): the Potency entry was “inactive”.

Regarding `C=CCOc1ccc(/C=N/NC(C)=O)cc1OCC`, the Potency entry is “inactive”.

Consider `CC(OC(=O)c1ccccc1Oc1ccccc1)C(=O)NC1CC1` (configuration not stated), for which the Potency entry was “inactive”.

Consider `COc1ccccc1-c1oc2ccccc2c1-c1ccc2c(c1)OCO2`, for which the Potency result was “inactive”.

As for `COc1cc(C)c(S(=O)(=O)N2CCCC2)cc1C(C)C`, the Potency result is “inactive”.

For the molecule `C=C[C@]1(C)C[C@@H](OC(=O)CSCCN(CC)CC)[C@]2(C)C(C)CC[C@]3(CCC(=O)[C@H]32)[C@@H](C)[C@@H]1O` (some centres not stated), the Potency result is “inactive”.

For `CCCC(CNC(C)=O)(C1=CCCCC1)c1ccccc1` (configuration not stated), the Potency entry is “inactive”.

As to `COC(=O)c1cn(C(=O)c2ccc(C)cc2C)c2ccccc12`, the Potency result is “inactive”.

Turning to `Cc1ccc(S(=O)(=O)N2[C@@H](c3ccc(C(C)(C)C)cc3)C(C(=O)O)=CC[C@H]2c2ccc(Cl)cc2)cc1`, the Potency result is “inactive”.

For the molecule `COC(=O)c1ccccc1C(=O)c1c(C)cc(C)cc1C`, the Potency entry was “inactive”.

`O=C(/C=C/c1cccc(Cl)c1Cl)OCC(=O)N1CCOCC1`: the Potency result was “inactive”.

On to `Cc1ccc(S(=O)(=O)N2[C@@H](c3ccc(C(C)(C)C)cc3)C(C(=O)O)=CC[C@H]2c2cccc(Cl)c2)cc1`, for which the Potency entry was “inactive”.

`CCOC(=O)C1Oc2ccccc2C(c2ccc(F)cc2)=C1C(=O)OC` (configuration not stated): the Potency entry is “inactive”.

In the case of `Cc1ccc2cccc(Oc3nnnn3-c3ccccc3)c2n1`, the Potency entry is “inactive”.

On to `O=C1OC(c2ccccc2)(c2cc(Br)c(O)c(Br)c2)c2ccccc21` (configuration not stated), for which the Potency entry is “inactive”.
